The sample as a whole holds a higher share of hits than the screen did.
G9a block: G9a (human) methyltransferase inhibition. AID 504332. 350,000 compounds, 8.8% hits. G9a H3K9 monomethylation, AlphaScreen, 2 h. Q96KQ7. Potency, µM (highest dose often 102 µM), inactives show top-dose activity, negative = inhibition, hits mostly inhibitors; note: % is set by controls: 0 for no effect and ±100 for the full control effect; nearly all actives have a fitted effect of over 75% in size
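Step 1: enzyme (final 20 nM) with compound, 15 min RT. Step 2: substrate peptide 500 nM and SAM 20 uM, 2 h RT. Step 3: anti-H3K9me1 antibody and AlphaScreen beads, 10 min, then plate read.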
GRP78 ERSR act: induces the endoplasmic reticulum stress response in human glioma cells | U87-MG GRP78 promoter luciferase reporter, 16 h | Potency, µM, for the others: at the highest dose activation, hits mostly activators | 420,000 compounds, 0.02% hits | AID 602332; note: series mostly up to about 76 µM; % of control where 0% means no effect; nearly all actives have a fitted effect of over 35% in size
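Stably transfected U87-MG human glioma cells carrying a GRP78-based luminescent sensor were seeded at 1000 cells/well, pin-dosed with compounds and incubated 16 h. Luciferase reagent was then added, and end-point luminescence was read after 10 min at room temperature.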
VDR inhibitor: inhibitors of human vitamin D receptor; VDR-SRC2-3 peptide fluorescence polarization, 2 h; 400,000 compounds, 0.93% hits; Potency, µM, without a hit: max response, negative = inhibition, hits mostly inhibitors; P11473; AID 504847; note: % is set by controls: 0 for no effect and ±100 for the full control effect
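Compounds are added to VDR with labelled SRC2-3 coactivator peptide and held 2 h at room temperature. Inhibition of the VDR–peptide interaction is then read as a change in fluorescence polarization.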
Sfp PPTase inh: inhibitors of Bacillus subtilis Sfp phosphopantetheinyl transferase. Potency, µM, inactives show largest response in the series, negative = inhibition, actives largely listed as inhibitors. Q9F4F7. 310,000 compounds, 3.5% hits. Biochemical Sfp PPTase activity, qHTS. AID 1490;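 note: the enzyme is Sfp with the accession as filed and its product quenches rhodamine fluorescence; 0% = enzyme reaction without inhibitor and -100% = no enzyme wells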
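With Hepes-Na pH 7.6 buffer containing 10 mM MgCl2, Sfp (15 nM) modified BHQ-2-YbbR (12.5 uM) using rhodamine-CoA (5 uM). Two reads 30 minutes apart at 525/598 nm yielded each well's rate.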
12-LOX inh: blocks human arachidonate 12S-lipoxygenase | P18054 | purified 12hLO, xylenol orange hydroperoxide absorbance | Potency, µM (series often up to 108 µM), without a hit: at the highest dose activity change, negative = inhibition, most hits filed as inhibitors | 580,000 compounds, 1.1% hits; note: % is set by controls: 0 for no effect and ±100 for the full control effect
Target sequence (P18054 whole entry, looked up): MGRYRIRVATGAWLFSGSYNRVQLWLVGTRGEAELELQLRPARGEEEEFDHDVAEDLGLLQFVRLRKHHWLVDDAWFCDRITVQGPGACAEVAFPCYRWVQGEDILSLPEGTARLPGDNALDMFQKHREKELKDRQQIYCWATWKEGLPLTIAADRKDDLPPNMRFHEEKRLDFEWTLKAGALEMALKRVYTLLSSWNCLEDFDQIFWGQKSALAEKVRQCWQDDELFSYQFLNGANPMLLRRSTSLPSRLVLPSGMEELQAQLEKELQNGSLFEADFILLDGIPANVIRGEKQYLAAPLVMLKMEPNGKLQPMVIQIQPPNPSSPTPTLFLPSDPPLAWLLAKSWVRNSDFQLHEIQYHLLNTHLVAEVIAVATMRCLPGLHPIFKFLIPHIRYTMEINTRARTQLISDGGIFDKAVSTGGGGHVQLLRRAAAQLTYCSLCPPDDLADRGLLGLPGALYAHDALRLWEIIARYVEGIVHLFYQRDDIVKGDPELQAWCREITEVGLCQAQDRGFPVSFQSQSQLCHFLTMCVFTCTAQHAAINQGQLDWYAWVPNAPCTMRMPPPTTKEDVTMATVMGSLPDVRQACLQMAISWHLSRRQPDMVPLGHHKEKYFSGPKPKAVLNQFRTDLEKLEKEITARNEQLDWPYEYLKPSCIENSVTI
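Purified human 12hLO at 150 nM in 25 mM Hepes, 0.01% Triton X-100, pH 7.0, preincubated 15 min at room temperature with compound. Reaction started with 40 uM arachidonic acid, 30 min at room temperature. Hydroperoxide measured by Fe-xylenol orange, 573/405 nm absorbance ratio.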
* = called active by the depositor; [ ] = dose if it differs, or a comment. Calls come from the whole dose curve; as a rule, active = well fitted curve in the direction sought with a large enough effect; inconclusive = small, poorly fitted or top-dose-only effect, or another doubt; inactive = no such curve, though single readings can be large; an effect the other way counts as inactive or inconclusive. Potency is the fitted concentration of half-maximal effect.

For COc1ccccc1C(=O)N1CCn2c(nn(-c3cccc(Cl)c3)c2=O)C1 the results were 12-LOX inh 7.8%[6.33 µM].
COc1cc2c(cc1OC)C(c1cc3cc4c(cc3[nH]c1=O)OCO4)N(C(=O)C1CC1)CC2 (stereo not drawn) was read as G9a block 9.7%[59 µM], GRP78 ERSR act 1.0%, VDR inhibitor -11.7%, Sfp PPTase inh 39.8µM* and 12-LOX inh 0.7%.
Screening COC(=O)c1nc(NC(=O)C(C)C)n[nH]1 returned G9a block 31.6µM*, GRP78 ERSR act -1.9%, VDR inhibitor 6.8%, Sfp PPTase inh 22.4µM* and 12-LOX inh 5.0%.
Screening Cc1ccc(C)c(SCC(=O)N(C)CC(=O)Nc2ccc(N3CCOCC3)cc2)c1 returned G9a block 44.7µM*, GRP78 ERSR act -2.8%, VDR inhibitor 6.4% and 12-LOX inh -25.4%.
Screening Cc1cc(O)c(N)c(C)c1Cl returned G9a block inconclusive, GRP78 ERSR act 0.1%, VDR inhibitor 0.5%, Sfp PPTase inh 56.2µM* and 12-LOX inh 15.8µM*.
Screening CC(C)(O)/C=C1/Oc2ccccc2C1N1CCCCC1 (stereo not drawn) returned G9a block 50.1µM*, GRP78 ERSR act -2.5%, VDR inhibitor 0.0%, Sfp PPTase inh 4.5% and 12-LOX inh 172.4%.
`CCCCC1Cc2[nH]c(=S)[nH]c(=O)c2C(c2ccc(C(C)C)cc2)O1` (stereo not drawn) gave 12-LOX inh 39.8µM*.
`CC(C)C1(C)NC(c2ccc3c(c2)OCO3)=CC(c2ccccc2O)N1` (stereo not drawn) gave GRP78 ERSR act 3.8% and VDR inhibitor -10.9%.
Screening O=C(NCn1ccc(=O)[nH]c1=S)c1ccccc1 returned G9a block 56.2µM*, GRP78 ERSR act 1.0%, VDR inhibitor 0.0%, Sfp PPTase inh -20.3% and 12-LOX inh -12.3%.
`CC(=O)Nc1ccc(S(=O)(=O)NC2=C(N3CCN(c4ccc(F)cc4)CC3)C(=O)c3ccccc3C2=O)cc1` gave G9a block 2.82µM*, GRP78 ERSR act -5.0%, VDR inhibitor inconclusive, Sfp PPTase inh -13.1% and 12-LOX inh -11.1%.
O=C(c1ccc(Cl)cc1)N1CC2(CCCN2CC2CC2)Cc2ccccc21 (stereo not drawn) was read as 12-LOX inh 1.6%[6.33 µM].
Screening CCOc1ccccc1Oc1coc2cc(OC(=O)c3ccc(F)cc3)ccc2c1=O returned 12-LOX inh -22.1%.
For O=C(Nc1cccc(Cl)c1)c1c(NC(=O)C(F)(F)F)sc2c1CCCC2 the results were G9a block 3.98µM*, GRP78 ERSR act -5.6%, VDR inhibitor inconclusive and 12-LOX inh inconclusive.
`O=S(=O)(NC1CCN(S(=O)(=O)c2cc(C(F)(F)F)ccc2Cl)CC1)c1cccs1` gave 12-LOX inh -42.2%.
O=C(CCN1CCCCC1)c1ccc2c(c1)OCO2 was read as G9a block 7.94µM*, GRP78 ERSR act -18.6%, VDR inhibitor 44.7µM*, Sfp PPTase inh inconclusive and 12-LOX inh inconclusive.
CN1CCN(c2nc(-c3cccs3)cs2)CC1 was read as G9a block 35.5µM*, GRP78 ERSR act 1.6%, VDR inhibitor 3.5%, Sfp PPTase inh 56.2µM* and 12-LOX inh -16.7%.
O=C(Cn1nc(N2CCN(c3ccccc3)CC2)ccc1=O)NC1CCCCCCC1 was read as 12-LOX inh 2.9%.
Screening CCn1c(CNS(=O)(=O)c2ccc(Br)cc2)n[nH]c1=S returned G9a block 35.5µM*, GRP78 ERSR act -4.1%, VDR inhibitor 17.0%, Sfp PPTase inh 16.3% and 12-LOX inh -20.1%.
`CCC(C)Cn1c(CCNC(=O)c2ccco2)nc2ccccc21` (stereo not drawn) gave 12-LOX inh -2.0%.
`Cc1c2cccn2cc[n+]1C` gave G9a block 14.1µM*, GRP78 ERSR act -2.9%, VDR inhibitor -0.4%, Sfp PPTase inh -3.7% and 12-LOX inh 32.1%[57.4 µM].
O=C(COC(=O)c1cn(-c2ccccc2)nc1-c1ccccc1)c1cccc([N+](=O)[O-])c1 was read as G9a block inconclusive, GRP78 ERSR act -5.6%, VDR inhibitor -5.9%, Sfp PPTase inh -4.5% and 12-LOX inh inconclusive.
`Clc1cccc(CN2CCc3c([nH]c4ccccc34)C2)c1Cl` gave G9a block 50.1µM*, GRP78 ERSR act inconclusive, VDR inhibitor -17.4%, Sfp PPTase inh -15.7% and 12-LOX inh inconclusive.
Screening CN(Cc1ccccc1)C(=O)C1CCCN(Cc2ccc(Cl)cc2)C1 (stereo not drawn) returned G9a block 6.31µM*, GRP78 ERSR act -5.6%, VDR inhibitor -11.1%, Sfp PPTase inh inconclusive and 12-LOX inh inconclusive.
For C=CCn1c(C(C)NC(=O)c2cccs2)n[nH]c1=S (stereo not drawn) the results were G9a block 15.8µM*, GRP78 ERSR act -1.9%, VDR inhibitor 2.0%, Sfp PPTase inh -7.7% and 12-LOX inh 2.2%.
`Cc1cccc(/C=N/NC(=O)c2ccc(F)cc2)n1` gave G9a block 14.4%, GRP78 ERSR act 1.7%, VDR inhibitor -2.4%, Sfp PPTase inh 39.8µM* and 12-LOX inh 0.0%.
`CN(C)C=Nc1ncc2c3ccccc3n(CCN(C)C)c2c1C#N` gave G9a block inconclusive, GRP78 ERSR act -5.3%, VDR inhibitor -4.4%, Sfp PPTase inh 5.2% and 12-LOX inh 11.6%.
COc1ccc(CCNC(=O)CN(c2cccc(Cl)c2Cl)S(=O)(=O)c2ccccc2)cc1 was read as 12-LOX inh -27.1%.
For N#Cc1ccccc1-c1ccc2ncnc(NCc3cccs3)c2c1 the results were G9a block 7.9%[0.501 µM], GRP78 ERSR act -10.1%, VDR inhibitor 8.9%, Sfp PPTase inh -15.9% and 12-LOX inh 12.6µM*.
`CCc1ccccc1NC(=O)c1cccc(NC(=O)/C=C/c2ccco2)c1` gave G9a block inconclusive, GRP78 ERSR act 6.4%, VDR inhibitor -18.4%, Sfp PPTase inh 20µM* and 12-LOX inh -31.3%.
`Cc1ccc(N(CCC#N)C(=O)CN(C)CC(=O)Nc2ccccc2Cl)cc1` gave 12-LOX inh -17.8%.
For O=C1CC(c2ccccc2)N(Cc2ccncc2)CCCN(C(=O)NCc2ccc(F)cc2)CCN1 (stereo not drawn) the results were 12-LOX inh 26.5%.
